# Where “and” joins values, the source holds several entries; their conditions need not be identical. Equal entries are not always repeated. The panel holds about 83,000 compounds, 20% with a hit somewhere; the sample as a whole holds those more often.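 How to read the values: 0–100, growth inhibition (40 = 60% inhibited); 0, no net growth; -100 to 0, cell death (-40 = 40% of starting cells died; -100 = all dead).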 A number with no mark means an inactive call. Calls of active or inactive are those of the source. The calls were made as follows: active = growth percent below 10; inactive = the rest.
# System: MDA-MB-468 breast
# Test: NCI-60 one-dose screen, 48 h (100 = growth as untreated, 0 = no growth, -100 = all killed)
# Settings: 10 µM unless noted
row,Compound,growth
1,COCCOC(=O)NC(=O)Nc1ccc(/C(=N/O)c2ccc(Cl)cc2)cc1,19.8%
2,C#Cc1nc2ccccc2c(=O)[nH]1,-46.9% (active)
3,CCOc1cccc(NC2=C(Br)C(=O)C(C)=C(C)C2=O)c1,-65.7% (active)
4,OC(COc1cccc2ccccc12)CN1CCN(c2ccccc2Cl)CC1 (stereo not given),89.7%
5,O=C(CCl)Nc1ccc(NC(=O)c2cc(Cl)ccc2O)c(Cl)c1,79.7%
6,CN1CCN(c2ccc3cc(-c4nc5ccccc5[nH]4)c(=O)oc3c2)CC1,68.3%
7,COc1c(N2CC3CCCNC3C2)c(F)cc2c(=O)c(C(=O)N/N=C/c3ccc(N(C)C)cc3)cn(C3CC3)c12 (stereo not given),79%
8,O=C1/C(=C/c2ccc(F)cc2)Cc2ccccc21,96%
9,CCN1CCN(Cc2ccc(NC(=O)Nc3ccc(-n4ccc5c(NC(=O)c6ccccc6)nccc54)cc3)cc2C(F)(F)F)CC1,60.1%
10,Nc1c(C(=O)Nc2cccc3cnccc23)sc2nc3c(cc12)CN(Cc1ccccc1)CC3,94.8%
11,O=C(O)CCCCCNC(=O)OCc1ccccc1,116%
12,CN1CCN(CCC(=O)Nc2cccc(-n3cc(-c4ccncc4)c(-c4ccc(Cl)c(O)c4)n3)c2)CC1,12.7%
13,COC(=O)C12C3C(=O)N(c4ccc(OC)cc4)C(=O)C3C(c3cn(-c4ccccc4)nc3C)N1[C@H](c1cn(-c3ccccc3)nc1C)[C@@H]1C(=O)N(c3ccc(OC)cc3)C(=O)[C@@H]12 (stereo not given in full),97.4%
14,NC(CSC(c1ccccc1)(c1ccccc1)c1ccccc1)C(=O)NCC(=O)O (stereo not given),55%
15,O=C(Nc1ccc(Br)cc1)Nc1cccc(Br)c1,27.2%
16,O=C1[C@H]2Cc3c([nH]c4ccccc34)[C@H](c3ccc(Cl)cc3)N2C(=O)CN1C1CCN(CC2CCCCC2)CC1,62.7%
17,C=C(C)[C@H]1CC/C(C)=C/CC[C@]2(C)O[C@H]2CC/C(COC(C)=O)=C\C1=O,115%
18,CCCCCN1C=C/C(=C\C(=O)n2ccc3ccccc32)c2ccccc21,73%
19,CCN1C(=O)/C(=C/N2N=C(c3ccc(Cl)cc3)CC2c2ccc(OC)cc2)SC1=S (stereo not given),93.3%
20,C/C(=C(\c1ccc(OCCN2CCCCCC2)cc1)c1ccc(OC(=O)c2ccccc2)cc1)c1ccc(Cl)cc1,45.5%

row,Compound,growth
1,CC(=O)c1cc(Br)ccc1O,103%
2,CCN(CC)CCn1c2ccc(OC)cc2c2sc3cc(OC)ccc3c(=O)c21,14.5%
3,CCn1c(Cc2ccccc2Nc2c(Cl)cccc2Cl)nnc1SCC(=O)NN1C(=O)/C(=C/c2cccc(OC)c2OC)SC1=S,99.5%
4,C/C(=N/Nc1nc(N/N=C(/C)c2ccc([N+](=O)[O-])cc2)nc(N2CCOCC2)n1)c1ccc([N+](=O)[O-])cc1,79.7%
5,NC(=O)c1cccc(-n2ccc3cc(NC(=O)c4ccc(N5CCOCC5)c(C(F)(F)F)c4)ccc32)n1,75.7%
6,Cc1nc2cccc(NCCCCC(=O)NO)c2c(=O)n1-c1ccccc1,54.6%
7,COc1ccc([N+](=O)[O-])cc1OC,108% and 101%
8,CC(C)(C)c1ccc(N2CSC(=S)N(c3ccc(C(C)(C)C)cc3)C2)cc1,111%
9,O=C(c1ccc(Cl)cc1)N1CCN(c2ccnc3cc(Cl)ccc23)CC1,72.7%
10,COc1cc(-c2nn(-c3ccc(Br)cc3)cc2CO)ccc1O,96.1%
11,O=C(Oc1c(Cl)c(Cl)c(Cl)c(Cl)c1Cl)C1CCCN1C(=O)OCc1ccccc1 (stereo not given),11.9%
12,CN1CCN(Cc2ccc(NC(=O)c3cncc(C#Cc4cnccc4C#N)c3)cc2C(F)(F)F)CC1,90.5%
13,O=c1c2cc(Cl)ccc2oc2ccc(OCCCCCN3CCCCCC3)cc12,74.1%
14,CCOC(=O)c1c(NC(=O)c2cccc(C(F)(F)F)c2)sc2c(CN3CCN(C)CC3)c(O)ccc12,-2.41% (active)
15,O=c1cc(/C=N\Nc2nc(-c3ccc(Cl)cc3Cl)cs2)c2cc(Cl)ccc2o1,102%
16,O=C(Cc1ccccc1)c1ccc(O)c(Cl)c1,-1.16% (active)
17,CC(C)(C)n1cc(-c2ccnc(NCCCNS(=O)(=O)c3ccc(Br)cc3)c2)c(-c2cccc(O)c2)n1,3.51% (active)
18,Cc1ccc(C(=O)C(Br)C(Br)c2ccccc2)cc1 (stereo not given),42.8%
19,C=C1CCC2C3(C)COC(c4ccccc4)OC3CCC2(C)C1/C=C/C1=CCOC1=O (stereo not given),29.5%
20,O=C(COc1ccc(/C=C2\C(=O)Nc3cc(Cl)ccc32)cc1)Nc1ccc(Cl)cc1,86.8%

# — PubChem BioAssay (NCI)
